# In the library only some 2.1% were active in any assay of this set; here they are far more common.
# ID4 binder = binders of human ID4 protein | small molecule microarray, Flag-ID4 binding, fluorescence F/B | P47928 | calls only | actives 1.2% (n = 31,000) | AID 624137; call rule not given here;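 also: a binder raises fluorescence above local background on the spot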
# Target sequence (P47928 whole entry, looked up): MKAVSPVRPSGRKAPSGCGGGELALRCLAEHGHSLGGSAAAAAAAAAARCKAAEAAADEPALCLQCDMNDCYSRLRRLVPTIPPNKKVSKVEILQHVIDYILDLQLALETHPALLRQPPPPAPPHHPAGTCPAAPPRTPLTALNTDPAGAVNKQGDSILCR
# mut p53 react = mutant p53 pathway reactivation | activation, % at 9.98 µM | actives 1.5% (n = 28,000) | SW480 PUMA-promoter luciferase; in the data active = activation above about 52%; inconclusive = no clear call, values can overlap the other calls
# STK33 kin inh = human STK33 kinase inhibition; Q9BYT3; ADP-Glo luminescence, MBP substrate; inhibition, % at 12.5 µM; actives 0.44% (n = 27,000); in the data active = inhibition above about 20%; inconclusive = no clear call, values can overlap the other calls
# Numbers without * were called inactive; i = inactive; ? = inconclusive; . = no result shown; + = active, no number.
SMILES,ID4 binder,mut p53 react,STK33 kin inh
CC(C)c1onc(-c2c(Cl)cccc2Cl)c1COc1ccc(/C=C/c2cccc(C(=O)O)c2)c(Cl)c1,i,67.2*,.
COc1ccc(-c2cc(C(F)(F)F)n3ncc(C(=O)NCc4nc5ccccc5[nH]4)c3n2)cc1OC,i,-40.1,0.7
COc1ccccc1S(=O)(=O)N[C@H]1C=C[C@@H](CC(=O)NCc2cccc(F)c2)O[C@@H]1CO,i,.,.
COc1ccc2c(c1)N(C(=O)CSc1nnc(C)n1-c1ccc(F)cc1)C(C)(C)C=C2C,i,12.2,0.4
C[C@@H]1CN([C@H](C)CO)C(=O)c2cc(NC(=O)Cc3ccccc3)ccc2O[C@H]1CN(C)Cc1ccc(-c2ccccc2)cc1,.,.,1.5
CC(C)c1c(O)ccc2c1CCC1C(C)(C)CCC[C@]21C (stereo partly specified),.,.,3.3
COC(=O)c1cccc(NC(=O)CN(c2ccc(I)cc2)S(C)(=O)=O)c1C,i,-2.4,2.2
C[C@@H]1CN([C@@H](C)CO)C(=O)Cc2cc(NC(=O)NC3CCCCC3)ccc2O[C@@H]1CN(C)C,i,-7.9,0.4
COc1cc(-c2oc3cc(O)c(OC)c(O)c3c(=O)c2OC)ccc1O,.,-42.2,15.9
COc1ccc(NC(=O)NCc2ccccn2)cc1OC,i,-4.3,0.2
COc1cc2c3cc1Oc1c(OC)c(OC)cc4c1[C@@H](Cc1ccc(OC(=O)c5ccc([N+](=O)[O-])cc5)c(c1)Oc1ccc(cc1)C[C@@H]3N(C)CC2)N(C)CC4,+,-2.1,3.9
COc1ccc(-c2nc3ccccc3s2)cc1NC(=O)COc1ccc(Cl)cc1Cl,i,74.1*,-1.9
C[C@H](CO)N1C[C@H](C)[C@H](CN(C)CC2CC2)Oc2cc(C3=CCCCC3)ccc2S1(=O)=O,i,.,.
O=C(C[C@@H]1C=C[C@@H](NC(=O)CC2CC2)[C@H](CO)O1)NCc1ccc(-c2ccccc2)cc1,i,.,.
C[C@H]1CN([C@@H](C)CO)C(=O)Cc2cc(NS(=O)(=O)c3ccc(Cl)cc3)ccc2O[C@@H]1CN(C)S(=O)(=O)c1ccc(Cl)cc1,.,.,1.7
CN(C)c1nc(SCC(N)=O)nc(N(C)C)n1,i,-3.3,-0.9
O=C1O[C@@H](c2ccccc2)[C@@H](c2ccccc2)N2[C@@H](c3ccc(OCCO)cc3)[C@]3(C(=O)Nc4ccccc43)[C@@H](C(=O)N3CCCCCCC3)[C@H]12,+,.,15.1
O=C1O[C@H](c2ccccc2)[C@H](c2ccccc2)N2[C@H]1[C@@H](C(=O)N1CCN(c3ncccn3)CC1)[C@]1(C(=O)Nc3ccc(C#CCCO)cc31)[C@H]2c1ccccc1OCCO,i,.,24.1*
COc1ccc(NC(=O)COc2ccc(Cl)c(C)c2)c([N+](=O)[O-])c1,i,74.1*,-1.4
Cc1cc(C)c(S(=O)(=O)N2CCN(CC(O)COc3ccc4ccccc4c3)CC2)c(C)c1 (stereo unspecified),i,-0.4,0.3
C[C@@H]1CN([C@@H](C)CO)C(=O)CCCn2nncc2CO[C@H]1CN(C)CC1CCCCC1,+,.,1.5
Cc1cc(C)n(CC(O)Cn2ccc3ccccc32)n1 (stereo unspecified),+,-11.5,-2.3
COC(=O)c1ccc(NC(=O)C2CCCCC2C(=O)O)cc1 (stereo unspecified),i,-3.4,-1.4
C[C@H]1[C@H](C)CC[C@]2(C(=O)O)CC[C@]3(C)C4=CCC5C(C)(C)[C@@H](O[C@@H]6O[C@H](C(=O)O)[C@@H](O)[C@H](O)[C@H]6O)CC[C@]5(C)C4CC[C@@]3(C)[C@H]12 (stereo partly specified),i,-0.5,-1.3
CCOC(=O)c1csc(N)n1,.,.,-0.6
SMILES,ID4 binder,mut p53 react,STK33 kin inh
CCOC(=O)c1c(NC(=O)CSc2nnc3ccc4ccccc4n23)sc(C)c1C,i,-14.4,-0.2
CCOC(=O)c1c(NC(=S)N(C)Cc2c(C)nn(C)c2C)sc2c1CCCCCC2,+,4.4,-0.8
Cc1nn2c(-c3cccc(NC(=O)CSc4nc5ccccc5o4)c3)nnc2c2ccccc12,i,73.5*,3.8
C=CC(C)(O)CC/C=C(\C)CCC(O)C(C)(C)O (stereo unspecified),i,-3.0,-4.4
CCCC(O)C#Cc1cnc2c(c1)C(=O)N([C@H](C)CO)C[C@H](C)[C@H](CN(C)C(=O)Nc1ccccc1)O2 (stereo partly specified),i,-3.8,-1.0
Cc1ccc(S(=O)(=O)N(C)C[C@@H]2Oc3ccc(NC(=O)Nc4ccc(C(F)(F)F)cc4)cc3C(=O)N([C@@H](C)CO)C[C@@H]2C)cc1,.,.,3.2
COc1cccc(OCc2nc(-c3ccccc3)no2)c1,i,112.2*,1.5
COCCNC(=O)C[C@@H]1C=C[C@@H](NC(=O)NC2CCCCC2)[C@@H](CO)O1,i,.,.
COC(=O)c1c(NC(=S)Nc2ccc(CC(=O)O)cc2)sc(C)c1C,+,0.0,-0.8
Cc1cccc(OCCCn2c(CO)nc3ccccc32)c1,i,24.9,1.6
C=C(C)C(O)Cc1cc(CCc2cc(O)cc(O)c2)cc(O)c1OC (stereo unspecified),.,4.9,-3.6
COc1cc(OC)cc(C(=O)NCc2nc(-c3ccccc3)no2)c1,i,-2.3,-1.8
O=C1O[C@@H](c2ccccc2)[C@@H](c2ccccc2)N2[C@@H](c3ccccc3OCCO)[C@]3(C(=O)Nc4ccc(C#CCCO)cc43)[C@@H](C(=O)N3CCCCCCC3)[C@H]12,.,.,21.9*
C[C@H]1CN([C@@H](C)CO)C(=O)Cc2cc(NC(=O)CCN3CCOCC3)ccc2O[C@@H]1CN(C)Cc1ccc(C(F)(F)F)cc1,.,.,1.6
O=C1O[C@@H](c2ccccc2)[C@@H](c2ccccc2)N2[C@@H](c3ccc(OCCO)cc3)[C@]3(C(=O)Nc4ccc(C#CC5=CCCCC5)cc43)[C@@H](C(=O)N3CCCCCCC3)[C@H]12,i,.,20.7*
Cc1c(Br)ccc(NC(=O)CSc2nnc(-c3ccccc3)n2-c2ccccc2)c1C,i,-16.7,2.8
COc1cccc(C(=O)Nc2ccc(NC(=O)C3CCCCC3C(=O)O)cc2)c1 (stereo unspecified),+,-9.9,0.6
CNC[C@@H]1Oc2ccc(NS(=O)(=O)c3ccccc3)cc2C(=O)N([C@H](C)CO)C[C@H]1C,i,5.8,-0.2
COc1ccc(S(=O)(=O)N(C)C[C@@H]2Oc3ccc(NC(=O)CCCN(C)C)cc3C(=O)N([C@H](C)CO)C[C@@H]2C)cc1,i,2.5,.
O=C1O[C@H](c2ccccc2)[C@H](c2ccccc2)N2[C@H]1[C@@H](C(=O)N1CCCCCCC1)[C@]1(C(=O)Nc3ccc(C#CC4(O)CCCCCC4)cc31)[C@H]2c1ccc(OCCO)cc1,.,.,18.5
C[C@H](CO)N1C[C@H](C)[C@H](CN(C)C(=O)C2CCOCC2)Oc2ncc(-c3cccc(F)c3)cc2C1=O,i,.,.
COc1ccc(S(=O)(=O)Nc2ccc3c(c2)C(=O)N([C@@H](C)CO)C[C@H](C)[C@H](CN(C)C(=O)Nc2ccc(F)cc2)O3)cc1,.,.,-0.9
CC(O)c1cc(-c2ccc(Cl)cc2Cl)no1 (stereo unspecified),i,112.9*,.
NC(=O)[C@@H]1[C@H]2C(=O)O[C@H](c3ccccc3)[C@H](c3ccccc3)N2[C@H](c2ccc(OCCO)cc2)[C@@]12C(=O)Nc1ccc(C#CC3(O)CCCCCC3)cc12,i,.,22.1*
CC(C)c1ccc(S(=O)(=O)CC#N)cc1,.,.,-1.9
C[C@H](CO)N1C[C@H](C)[C@H](CN(C)CC2CCCCC2)OCc2cn(nn2)CCCC1=O,i,.,-3.1
Cc1ccc2oc(-c3cccc(NC(=O)COc4ccc(Br)cc4)c3C)nc2c1,i,43.8,3.4

# Compound activity: PubChem, Broad Institute
